The supplement of paper PMC10849652
About 7,900 targets were measured; listed, in parts, are those with a hit and a random draw of the rest. About 0.6% of all pairs of compound and target were hits. Unmarked numbers belong to inactive results.

Key:
Experiment in all cases: log2 fold change, soluble protein after heating vs DMSO (PISA); higher = thermal stabilisation; K562 cells, 10 uM, 30 min; active = over 0.2 and 3.5 SD of the protein, either way, in both replicates (recomputed)
[1] = compound: CC1=C(C=C(C=C1)NC(=O)C2=CC(=CC=C2)C(C)(C)C#N)NC3=CC4=C(C=C3)N=CN(C4=O)C
Method in brief: (§1)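 K562 cells at 2×10^6 cells/mL were given 10 μM compound for 30 min. Aliquots then went through 3 min of heating across 48°C-58°C, were pooled, and were extracted in PBS with 0.5% NP-40 at 4°C, and the supernatant after 21,000xg for 90 min was quantified by TMTpro 16plex LC-MS/MS with channel sums equalised. Thermal stability relative to control samples, from duplicates, is given as log2 fold change.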

[2] = compound: CC1=C(C=C(C=C1)NC(=O)C2=CC(=CC=C2)N(C)C)NC(=O)C3=CC=C(C=C3)O
Method in brief: as §1

[3] = compound: CC1=CC=C(C=C1)SC2=C3C=C(SC3=CN=C2)C(=O)N
Method in brief: as §1

[4] = compound: CC1=NC(=CC=C1)C2=C(N=C(N2)C(C)(C)C)C3=CC4=NC=CN=C4C=C3
Method in brief: as §1

Nexturastat A = compound: CCCCN(Cc1ccc(C(=O)NO)cc1)C(=O)Nc1ccccc1 [Nexturastat A]
Method in brief: as §1

vemurafenib = compound: CCCS(=O)(=O)Nc1ccc(F)c(C(=O)c2c[nH]c3ncc(-c4ccc(Cl)cc4)cc23)c1F [vemurafenib]
Method in brief: as §1

[5] = compound: CCCS(=O)(=O)Nc1ccc(F)c(C(=O)c2c[nH]c3ncc(Cl)cc23)c1F
Method in brief: as §1

[6] = compound: CCCc1cc(C)[nH]c(=O)c1CNC(=O)c1cc(-c2ccnc(N3CCN(C)CC3)c2)cc2c1cnn2C(C)C
Method in brief: as §1

givinostat = compound: CCN(CC)Cc1ccc2cc(COC(=O)Nc3ccc(C(=O)NO)cc3)ccc2c1 [givinostat]
Method in brief: as §1

barasertib = compound: CCN(CCCOc1ccc2c(Nc3cc(CC(=O)Nc4cccc(F)c4)[nH]n3)ncnc2c1)CCOP(=O)(O)O [barasertib]
Method in brief: as §1

[7] = compound: CC[C@@H]1C(=O)N(C)c2cnc(Nc3ccc(C(=O)NC4CCN(C)CC4)cc3OC)nc2N1C1CCCC1
Method in brief: as §1

volasertib = compound: CC[C@@H]1C(=O)N(C)c2cnc(Nc3ccc(C(=O)N[C@H]4CC[C@H](N5CCN(CC6CC6)CC5)CC4)cc3OC)nc2N1C(C)C [volasertib]
Method in brief: as §1

[8] = compound: CC[C@H](C)N1C=C(C2=C(C=C(C=C21)C3=CN=C(C=C3)N4CCNCC4)C(=O)NCC5=C(C=C(NC5=O)C)C)C
Method in brief: as §1

epoxomicin = compound: CC[C@H](C)[C@@H](C(=O)N[C@@H]([C@@H](C)O)C(=O)N[C@@H](CC(C)C)C(=O)[C@]1(CO1)C)NC(=O)[C@H]([C@@H](C)CC)N(C)C(=O)C [epoxomicin]
Method in brief: as §1

[9] = compound: CCn1c(C(=O)N(C2CC2)C2CC2)cc2c3c(ncn3C)c(Nc3cc(C)n(C)n3)nc21
Method in brief: as §1

[10] = compound: CCn1cc(-c2ccnc3[nH]c(-c4cccc(CN(C)C)c4)cc23)c(-c2ccc(NC(=O)N(C)C)cc2)n1
Method in brief: as §1

[11] = compound: CN(C)CC(=O)Nc1ccc2[nH]c(=O)c3ccccc3c2c1
Method in brief: as §1

rosiglitazone = compound: CN(CCOC1=CC=C(C=C1)C[C@H]2C(=O)NC(=O)S2)C3=CC=CC=N3 (racemic) [rosiglitazone]
Method in brief: as §1

[12] = compound: CN1C2=C(C3=C1C(=O)N(N=C3)CC4=CC(=CC=C4)N)SC(=C2)S(=O)C
Method in brief: as §1

[13] = compound: CN1CCC(CNc2ccc3ncc(-c4cccc(OC(F)(F)F)c4)n3n2)CC1
Method in brief: as §1

UniProt P14618, sequence (P14618 whole entry, looked up): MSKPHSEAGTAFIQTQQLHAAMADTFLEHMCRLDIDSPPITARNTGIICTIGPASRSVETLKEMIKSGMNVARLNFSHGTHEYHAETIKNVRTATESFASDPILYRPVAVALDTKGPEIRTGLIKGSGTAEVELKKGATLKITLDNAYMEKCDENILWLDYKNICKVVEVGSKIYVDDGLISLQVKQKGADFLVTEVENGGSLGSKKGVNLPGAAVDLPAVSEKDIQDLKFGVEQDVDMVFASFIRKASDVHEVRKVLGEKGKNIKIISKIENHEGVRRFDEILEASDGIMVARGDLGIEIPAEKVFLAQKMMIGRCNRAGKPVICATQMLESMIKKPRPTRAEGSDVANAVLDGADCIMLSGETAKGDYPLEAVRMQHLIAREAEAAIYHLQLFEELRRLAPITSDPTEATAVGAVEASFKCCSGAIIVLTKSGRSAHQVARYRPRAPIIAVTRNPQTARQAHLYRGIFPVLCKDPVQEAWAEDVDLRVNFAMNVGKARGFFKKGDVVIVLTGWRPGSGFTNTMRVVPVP
UniProt O15162, sequence (O15162 whole entry, looked up): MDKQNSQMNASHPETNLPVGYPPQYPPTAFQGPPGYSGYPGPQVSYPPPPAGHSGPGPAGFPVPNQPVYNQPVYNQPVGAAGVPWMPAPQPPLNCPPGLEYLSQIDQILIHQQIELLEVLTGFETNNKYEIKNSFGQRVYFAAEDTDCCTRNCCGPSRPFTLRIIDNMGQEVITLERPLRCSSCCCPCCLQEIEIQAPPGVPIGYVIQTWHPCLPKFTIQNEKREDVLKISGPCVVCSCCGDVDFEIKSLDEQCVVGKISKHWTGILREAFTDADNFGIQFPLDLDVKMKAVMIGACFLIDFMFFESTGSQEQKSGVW
UniProt Q6GMV3, sequence (Q6GMV3 whole entry, looked up): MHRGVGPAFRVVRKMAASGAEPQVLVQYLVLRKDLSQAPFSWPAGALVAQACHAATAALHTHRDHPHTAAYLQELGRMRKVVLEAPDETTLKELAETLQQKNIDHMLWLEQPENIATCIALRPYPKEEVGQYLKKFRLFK
UniProt Q5H8A4, sequence (Q5H8A4 whole entry, looked up): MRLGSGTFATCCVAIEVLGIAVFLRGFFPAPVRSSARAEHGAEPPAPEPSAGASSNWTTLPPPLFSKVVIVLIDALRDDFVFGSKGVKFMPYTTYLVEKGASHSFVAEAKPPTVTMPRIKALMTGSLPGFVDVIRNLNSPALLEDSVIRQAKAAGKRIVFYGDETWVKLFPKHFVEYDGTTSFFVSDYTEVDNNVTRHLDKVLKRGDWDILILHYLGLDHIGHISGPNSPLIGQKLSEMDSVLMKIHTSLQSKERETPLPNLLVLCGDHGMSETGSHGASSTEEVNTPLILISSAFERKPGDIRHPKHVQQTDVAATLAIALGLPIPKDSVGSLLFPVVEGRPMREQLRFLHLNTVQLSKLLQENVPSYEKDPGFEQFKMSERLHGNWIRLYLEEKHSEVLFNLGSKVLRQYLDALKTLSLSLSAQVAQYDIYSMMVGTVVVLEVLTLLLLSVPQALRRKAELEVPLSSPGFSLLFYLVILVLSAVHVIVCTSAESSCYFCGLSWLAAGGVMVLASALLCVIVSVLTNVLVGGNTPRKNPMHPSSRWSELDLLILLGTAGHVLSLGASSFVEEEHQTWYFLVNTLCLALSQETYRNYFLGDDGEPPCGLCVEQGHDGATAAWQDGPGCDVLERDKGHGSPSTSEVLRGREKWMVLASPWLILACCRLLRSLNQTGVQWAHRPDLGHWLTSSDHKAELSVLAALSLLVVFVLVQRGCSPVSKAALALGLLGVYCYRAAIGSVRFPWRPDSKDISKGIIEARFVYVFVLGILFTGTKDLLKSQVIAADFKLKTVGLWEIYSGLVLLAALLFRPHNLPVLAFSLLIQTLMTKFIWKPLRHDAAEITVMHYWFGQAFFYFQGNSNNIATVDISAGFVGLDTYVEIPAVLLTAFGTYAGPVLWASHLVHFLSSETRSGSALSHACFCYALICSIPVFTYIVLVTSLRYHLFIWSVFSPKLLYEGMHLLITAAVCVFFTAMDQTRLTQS
UniProt Q13362, sequence (Q13362 whole entry, looked up): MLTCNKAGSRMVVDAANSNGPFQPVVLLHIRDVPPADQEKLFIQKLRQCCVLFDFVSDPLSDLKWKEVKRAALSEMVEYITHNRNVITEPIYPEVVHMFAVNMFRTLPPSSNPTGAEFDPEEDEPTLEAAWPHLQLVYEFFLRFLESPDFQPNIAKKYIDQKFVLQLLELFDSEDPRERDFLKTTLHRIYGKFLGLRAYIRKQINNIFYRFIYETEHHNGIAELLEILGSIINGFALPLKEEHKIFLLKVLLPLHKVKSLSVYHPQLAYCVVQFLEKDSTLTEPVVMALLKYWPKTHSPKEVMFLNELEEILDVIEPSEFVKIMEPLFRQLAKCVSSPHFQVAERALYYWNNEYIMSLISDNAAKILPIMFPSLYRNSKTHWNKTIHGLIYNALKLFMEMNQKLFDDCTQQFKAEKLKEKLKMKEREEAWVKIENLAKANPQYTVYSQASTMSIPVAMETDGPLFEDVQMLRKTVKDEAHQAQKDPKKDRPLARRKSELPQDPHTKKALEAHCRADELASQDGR
UniProt Q9H300, sequence (Q9H300 whole entry, looked up): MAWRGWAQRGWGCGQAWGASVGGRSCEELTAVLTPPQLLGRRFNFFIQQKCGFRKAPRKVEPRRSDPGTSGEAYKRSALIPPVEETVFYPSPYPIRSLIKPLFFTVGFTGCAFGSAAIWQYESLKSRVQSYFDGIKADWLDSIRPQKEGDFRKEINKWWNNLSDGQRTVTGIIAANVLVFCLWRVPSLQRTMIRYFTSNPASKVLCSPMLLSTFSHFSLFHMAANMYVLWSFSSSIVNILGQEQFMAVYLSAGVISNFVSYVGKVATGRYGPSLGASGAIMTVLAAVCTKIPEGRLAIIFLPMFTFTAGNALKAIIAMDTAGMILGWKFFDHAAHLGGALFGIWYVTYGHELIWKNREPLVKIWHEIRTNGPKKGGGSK
UniProt Q99460, sequence (Q99460 whole entry, looked up): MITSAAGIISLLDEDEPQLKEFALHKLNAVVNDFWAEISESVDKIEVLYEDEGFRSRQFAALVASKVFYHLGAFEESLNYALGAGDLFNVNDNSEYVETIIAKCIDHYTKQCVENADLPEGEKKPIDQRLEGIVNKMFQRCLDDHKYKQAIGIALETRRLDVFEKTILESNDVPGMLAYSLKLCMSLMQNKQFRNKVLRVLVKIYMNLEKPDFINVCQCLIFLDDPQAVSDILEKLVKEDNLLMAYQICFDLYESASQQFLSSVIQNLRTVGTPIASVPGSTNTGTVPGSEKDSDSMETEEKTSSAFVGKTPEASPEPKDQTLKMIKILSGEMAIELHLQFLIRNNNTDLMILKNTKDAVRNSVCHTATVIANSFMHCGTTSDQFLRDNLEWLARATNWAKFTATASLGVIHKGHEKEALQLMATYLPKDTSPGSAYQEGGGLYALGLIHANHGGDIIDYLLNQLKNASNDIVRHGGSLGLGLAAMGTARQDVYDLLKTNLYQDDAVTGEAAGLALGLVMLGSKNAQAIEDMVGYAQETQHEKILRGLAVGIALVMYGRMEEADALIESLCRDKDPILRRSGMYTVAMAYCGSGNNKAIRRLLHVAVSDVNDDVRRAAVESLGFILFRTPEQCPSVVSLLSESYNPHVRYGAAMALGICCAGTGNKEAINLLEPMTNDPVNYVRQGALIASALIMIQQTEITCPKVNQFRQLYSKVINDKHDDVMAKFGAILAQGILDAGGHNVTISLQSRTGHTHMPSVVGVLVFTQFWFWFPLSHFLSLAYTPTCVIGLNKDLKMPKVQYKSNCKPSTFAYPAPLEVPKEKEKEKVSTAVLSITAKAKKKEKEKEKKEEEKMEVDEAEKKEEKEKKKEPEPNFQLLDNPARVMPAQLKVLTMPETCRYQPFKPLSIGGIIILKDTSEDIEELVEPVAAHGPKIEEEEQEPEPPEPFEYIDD
UniProt O00231, sequence (O00231 whole entry, looked up): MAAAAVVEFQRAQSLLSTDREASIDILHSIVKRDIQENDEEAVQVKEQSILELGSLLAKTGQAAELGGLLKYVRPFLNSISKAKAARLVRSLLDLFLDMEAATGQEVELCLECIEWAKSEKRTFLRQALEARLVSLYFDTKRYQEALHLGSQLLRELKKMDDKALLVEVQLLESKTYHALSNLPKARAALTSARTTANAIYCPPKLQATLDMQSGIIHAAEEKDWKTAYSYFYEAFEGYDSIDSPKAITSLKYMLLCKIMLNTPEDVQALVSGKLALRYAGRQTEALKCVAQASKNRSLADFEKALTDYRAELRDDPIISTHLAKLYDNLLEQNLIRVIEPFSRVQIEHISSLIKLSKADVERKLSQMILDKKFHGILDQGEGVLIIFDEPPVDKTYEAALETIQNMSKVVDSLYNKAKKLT
UniProt Q96AD5, sequence (Q96AD5 whole entry, looked up): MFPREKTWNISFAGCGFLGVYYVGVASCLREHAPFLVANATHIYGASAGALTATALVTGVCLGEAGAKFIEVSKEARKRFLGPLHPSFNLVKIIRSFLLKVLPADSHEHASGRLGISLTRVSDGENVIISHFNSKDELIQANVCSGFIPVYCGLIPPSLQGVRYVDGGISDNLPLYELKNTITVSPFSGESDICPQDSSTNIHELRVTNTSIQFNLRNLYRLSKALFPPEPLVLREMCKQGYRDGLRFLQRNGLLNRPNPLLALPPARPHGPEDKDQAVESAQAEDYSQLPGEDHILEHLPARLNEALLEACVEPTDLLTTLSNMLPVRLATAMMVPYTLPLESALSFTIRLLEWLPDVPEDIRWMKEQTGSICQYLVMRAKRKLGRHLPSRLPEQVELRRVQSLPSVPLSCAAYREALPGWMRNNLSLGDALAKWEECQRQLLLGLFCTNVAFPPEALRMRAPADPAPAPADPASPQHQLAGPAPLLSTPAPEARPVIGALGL
UniProt Q15004, sequence (Q15004 whole entry, looked up): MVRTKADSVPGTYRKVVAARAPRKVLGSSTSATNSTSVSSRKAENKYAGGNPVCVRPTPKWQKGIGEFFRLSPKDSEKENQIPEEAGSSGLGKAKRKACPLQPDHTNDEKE

Row | Target | log2 fold change [1] | log2 fold change [2] | log2 fold change [3] | log2 fold change [4] | log2 fold change (Nexturastat A) | log2 fold change (vemurafenib) | log2 fold change [5] | log2 fold change [6] | log2 fold change (givinostat) | log2 fold change (barasertib) | log2 fold change [7] | log2 fold change (volasertib) | log2 fold change [8] | log2 fold change (epoxomicin) | log2 fold change [9] | log2 fold change [10] | log2 fold change [11] | log2 fold change (rosiglitazone) | log2 fold change [12] | log2 fold change [13]
1 | PSMD1 (UniProt Q99460) | 0.06 | 0.021 | -0.001 | -0.011 | 0.055 | -0.041 | -0.049 | 0.05 | -0.046 | -0.036 | 0.042 | 0.146 | -0.001 | -0.278 | 0.015 | 0.028 | -0.005 | -0.026 | 0.043 | 0.059
2 | PTRHD1 (UniProt Q6GMV3) | -0.051 | -0.098 | 0.017 | 0.022 | 0.074 | 0.059 | -0.024 | -0.024 | -0.008 | 0.034 | 0.106 | 0.037 | -0.028 | 0.415 (active) | 0.064 | 0.086 | -0.056 | 0.048 | 0.019 | 0.078
3 | PIK3R1 (UniProt P27986) | -0.08 | 0.001 | -0.019 | -0.046 | -0.018 | 0.047 | 0.058 | -0.054 | 0.028 | 0.038 | -0.04 | -0.142 | -0.018 | 0.036 | -0.015 | -0.072 | -0.002 | 0.095 | -0.064 | 0.127
4 | PARL (UniProt Q9H300) | 0 | 0.025 | 0.02 | 0.002 | -0.098 | -0.014 | 0.057 | -0.036 | 0.068 | -0.022 | -0.059 | -0.008 | -0.009 | -0.076 | 0.031 | -0.062 | -0.035 | 0.035 | -0.004 | -0.134
5 | PSMD11 (UniProt O00231) | 0.048 | -0.005 | 0.017 | -0.006 | 0.124 | -0.031 | 0.058 | 0.047 | -0.027 | -0.056 | 0.011 | 0.187 | 0.036 | -0.262 | -0.016 | 0 | 0 | -0.016 | 0.018 | 0.053
6 | PNPLA2 (UniProt Q96AD5) | 0.009 | -0.017 | -0.003 | 0.008 | -0.021 | -0.017 | 0.053 | 0.026 | 0.036 | -0.092 | 0.11 | 0.126 | 0.015 | -0.041 | 0.013 | 0.156 | -0.044 | -0.155 | -0.025 | -0.068
7 | PRPF31 (UniProt Q8WWY3) | 0.021 | -0.12 | 0 | 0.067 | -0.01 | -0.017 | 0.087 | 0.106 | 0.065 | 0.096 | -0.113 | -0.548 (active) | 0.172 | 0.049 | -0.058 | -0.079 | 0.181 | 0.104 | -0.041 | -0.348
8 | PIGG (UniProt Q5H8A4) | 0.016 | -0.003 | 0.004 | -0.007 | 0.018 | 0.359 | -0.019 | -0.045 | 0.001 | 0.001 | -0.062 | 0.022 | 0.037 | -0.017 | -0.049 | -0.022 | 0.009 | 0.015 | -0.04 | 0.093
9 | PKM (UniProt P14618) | -0.013 | -0.005 | 0.001 | 0.014 | -0.054 | -0.012 | -0.01 | -0.023 | 0 | -0.011 | 0.018 | 0.037 | -0.035 | 0.001 | -0.002 | -0.007 | -0.015 | 0.015 | 0.002 | -0.017
10 | PLSCR1 (UniProt O15162) | 0.13 | 0.06 | 0.025 | -0.002 | 0.008 | -0.05 | 0.088 | -0.101 | -0.033 | -0.104 | 0.025 | -0.1 | -0.069 | -0.022 | 0.013 | 0.053 | 0.037 | -0.033 | -0.02 | 0.044
11 | PPP2R5C isoform 5 (UniProt Q13362) | 0.001 | -0.045 | 0.012 | 0.052 | -0.171 | 0.066 | 0.038 | 0.032 | 0.059 | 0.018 | -0.12 | -0.429 (active) | 0.019 | 0.06 | -0.086 | -0.009 | -0.023 | 0.021 | -0.027 | -0.203
12 | PCLAF (UniProt Q15004) | -0.119 | 0.031 | -0.014 | -0.009 | -0.002 | -0.097 | -0.083 | 0.115 | -0.061 | -0.007 | 0.085 | 0.124 | -0.046 | 0.185 | 0.012 | 0.035 | -0.087 | -0.014 | 0.001 | 0.015
13 | PARG (UniProt Q86W56) | 0.126 | -0.064 | -0.008 | 0.025 | 0.018 | 0.087 | -0.006 | -0.003 | 0.107 | 0.07 | 0.036 | -0.025 | 0.059 | 0.004 | -0.126 | -0.016 | 0.09 | 0.059 | 0.005 | -0.126
14 | PSMC6 (UniProt P62333) | 0 | 0.022 | -0.034 | -0.043 | 0.034 | -0.067 | -0.069 | 0.01 | -0.081 | -0.055 | 0.033 | 0.178 | -0.021 | -0.312 (active) | -0.012 | 0.029 | -0.03 | -0.038 | 0.009 | 0.018
15 | PIP4K2A (UniProt P48426) | -0.027 | -0.061 | 0.017 | -0.005 | -0.051 | -0.044 | 0.004 | -0.01 | -0.052 | 0.022 | 0.602 (active) | 0.768 (active) | -0.055 | 0.018 | -0.049 | -0.052 | -0.021 | -0.009 | 0.04 | 0.114
16 | PSMC5 (UniProt P62195) | 0.014 | 0.011 | -0.029 | -0.05 | 0.003 | -0.048 | -0.053 | 0.032 | -0.082 | -0.034 | 0.043 | 0.178 | -0.002 | -0.308 (active) | 0.024 | 0.039 | -0.029 | -0.014 | 0.015 | 0.066
